# Screening data: PubChem BioAssay, National Center for Advancing Translational Sciences (NCATS)
# A selection: hits, their analogues and other compounds. The true share with any hit is near 12%.
# JMJD2A Tudor = qHTS Assay for Inhibitors of JMJD2A-Tudor Domain; Lysine-specific demethylase 4A (Homo sapiens), O75164; AlphaScreen JMJD2A-Tudor / H3K4me3 peptide binding; Potency, µM (series often up to 114 µM), for inactives: top-dose activity change, negative = inhibition, usual class: inhibitors; actives 4.4% (n = 390,000); AID 504339, 2011; note: % is set by controls: 0 for no effect and ±100 for the full control effect; nearly all actives have a fitted effect of over 50% in size
# Target sequence (O75164 whole entry, looked up, the tested form may be a part): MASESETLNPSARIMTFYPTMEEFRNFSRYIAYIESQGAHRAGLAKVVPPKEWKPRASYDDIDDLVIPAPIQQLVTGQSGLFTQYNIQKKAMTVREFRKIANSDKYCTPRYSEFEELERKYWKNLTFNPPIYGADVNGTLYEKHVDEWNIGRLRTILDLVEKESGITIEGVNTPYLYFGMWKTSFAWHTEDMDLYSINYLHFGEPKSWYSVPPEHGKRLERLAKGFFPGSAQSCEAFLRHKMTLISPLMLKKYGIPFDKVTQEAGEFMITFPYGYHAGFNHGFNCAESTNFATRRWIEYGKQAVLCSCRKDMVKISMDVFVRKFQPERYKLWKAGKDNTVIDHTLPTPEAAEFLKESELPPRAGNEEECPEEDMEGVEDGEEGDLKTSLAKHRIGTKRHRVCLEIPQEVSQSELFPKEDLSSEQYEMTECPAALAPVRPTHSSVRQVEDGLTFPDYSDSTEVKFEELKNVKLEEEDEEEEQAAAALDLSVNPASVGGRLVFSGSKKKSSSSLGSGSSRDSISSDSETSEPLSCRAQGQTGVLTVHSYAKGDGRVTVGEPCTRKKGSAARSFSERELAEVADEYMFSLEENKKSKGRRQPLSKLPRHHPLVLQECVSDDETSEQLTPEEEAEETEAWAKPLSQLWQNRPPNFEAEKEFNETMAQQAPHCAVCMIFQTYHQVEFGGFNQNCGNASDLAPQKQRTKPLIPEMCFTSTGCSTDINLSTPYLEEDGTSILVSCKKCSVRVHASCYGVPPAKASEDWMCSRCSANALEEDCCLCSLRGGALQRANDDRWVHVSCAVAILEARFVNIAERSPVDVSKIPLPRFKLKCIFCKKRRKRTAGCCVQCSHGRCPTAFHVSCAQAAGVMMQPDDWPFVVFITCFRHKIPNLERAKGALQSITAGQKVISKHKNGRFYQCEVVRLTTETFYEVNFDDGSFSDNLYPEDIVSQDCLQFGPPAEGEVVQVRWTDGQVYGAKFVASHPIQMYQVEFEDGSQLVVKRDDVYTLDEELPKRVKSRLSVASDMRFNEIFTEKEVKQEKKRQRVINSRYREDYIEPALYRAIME
# G9a inh = qHTS Assay for Inhibitors of Histone Lysine Methyltransferase G9a; Histone-lysine N-methyltransferase EHMT2 (Homo sapiens), Q96KQ7; G9a H3K9 monomethylation, AlphaScreen, 2 h; actives 8.8% (n = 350,000); Potency, µM (titrated, usually from 102 µM), for inactives: top-dose activity, negative = inhibition, hits mostly inhibitors; note: % is set by controls: 0 for no effect and ±100 for the full control effect; nearly all actives have a fitted effect of over 75% in size
#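 Compounds were preincubated with 20 nM G9a for 15 min, after which biotinylated H3K9 peptide (500 nM) and SAM (20 uM) started a 2 h room-temperature reaction. Monomethylated product was quantified by antibody-based AlphaScreen chemiluminescence.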
# BAZ2B inh = qHTS Assay for Inhibitors of BAZ2B | AlphaScreen BAZ2B-H3K14Ac peptide displacement | actives 4.4% (n = 360,000) | Potency, µM (highest dose often 114 µM), for the others: top-dose activity change, negative = inhibition, hits mostly inhibitors | AID 504333, 2011 | Bromodomain adjacent to zinc finger domain protein 2B (Homo sapiens), Q9UIF8; note: % is set by controls: 0 for no effect and ±100 for the full control effect; nearly all actives have a fitted effect of over 60% in size
#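 Complex of BAZ2B and biotin-H3K14Ac (50 nM apiece) forms over 30 min at RT, then faces library compounds up to 110 uM for another 30 min; AlphaScreen beads added, 20 min dark incubation, luminescence read.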
# HP1b binding inh = HTS for Inhibitors of HP1-beta Chromodomain Interactions with Methylated Histone Tails | Chromobox protein homolog 1 (Homo sapiens), P83916 | AlphaScreen HP1-beta / biotin-H3K9me3 peptide binding | actives 0.56% (n = 390,000) | Potency, µM (highest dose often 114 µM), inactives show at the top dose activity change, negative = inhibition, actives largely listed as inhibitors | AID 540317, 2011; note: nearly all actives have a fitted effect of over 70% in size
#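 Compound inhibition of the preformed complex between 50 nM HP1-beta and 50 nM biotinylated H3K9me3 peptide was read by AlphaScreen. Buffer was PBS pH 7.4 with 0.01% Tween-20. Incubations ran 30 min at room temperature, with 10 ug/mL donor/acceptor beads.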
# L3MBTL1 inh = qHTS Assay for the Inhibitors of L3MBTL1; AID 485360, 2010; AlphaScreen L3MBTL1–H3K9me1 peptide binding; actives 0.66% (n = 230,000); Lethal(3)malignant brain tumor-like protein 1 (Homo sapiens), Q9Y468; Potency, µM (titrated, usually from 57.1 µM), inactives show at the top dose activity, negative = inhibition, actives largely listed as inhibitors; note: % is set by controls: 0 for no effect and ±100 for the full control effect; nearly all actives have a fitted effect of over 60% in size
#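 L3MBTL1 50 nM + b-AHA-H3(1-15)K9me1 75 nM, 30 min RT; compound added, 30 min RT; streptavidin donor/Ni-chelate acceptor beads 10 ug/mL each final, 30 min RT dark; AlphaScreen read.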
# Sfp PPTase inh = qHTS Assay for Inhibitors of Bacillus subtilis Sfp phosphopantetheinyl transferase (PPTase); Biochemical Sfp PPTase activity, qHTS; Potency, µM, for the others: largest response in the series, negative = inhibition, hits mostly inhibitors; actives 3.5% (n = 310,000); AID 1490, 2009;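 note: the enzyme is Sfp with the accession as filed and its product quenches rhodamine fluorescence; 0% = enzyme reaction without inhibitor and -100% = no enzyme wells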
#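 Compounds were incubated with enzyme (final 15 nM) for 15 min at room temperature before substrate addition started the reaction. Fluorescence at 525 nm excitation, 598 nm emission was recorded immediately and after 30 minutes.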
# Starred values were filed as active, the others as inactive; u = inconclusive; x = no result given; [ ] = another dose, or the depositor's remark. Calls come from the whole dose curve; as a rule, active = well fitted curve in the direction sought with a large enough effect; inconclusive = small, poorly fitted or top-dose-only effect, or another doubt; inactive = no such curve, though single readings can be large; an effect the other way counts as inactive or inconclusive. Potency is the fitted concentration of half-maximal effect.
SMILES,JMJD2A Tudor,G9a inh,BAZ2B inh,HP1b binding inh,L3MBTL1 inh,Sfp PPTase inh
O=[N+]([O-])c1ccccc1/C=N/Nc1nc(N2CCCC2)nc(N2CCCC2)n1,-33%,-26%,-38%,7%,4%,17%
O=C(NCCOc1ccccc1)c1ncn[nH]1,40µM*,u,50µM*,-9%,-23%,3%
Cc1ccc(OCC(O)CN2CCN(CC(O)COC(C)C)CC2)c(C(C)(C)C)c1 (stereo unspecified),-16%,9%[12.7 µM],1%,23%,x,3%
Cc1c(C(=O)c2ccccc2)c2ccccn2c1CCc1ccccn1,-35%,40µM*,71µM*,18%,u,-48%
C(=N\N1CCN(C2c3ccccc3-c3ccccc32)CC1)/c1cccs1,u,41%[0.501 µM],u,-26%,-8%,13%
Cc1cccc(/C=N/N2CCN(c3ccccc3)CC2)c1,u,-19%[59 µM],u,-19%,-10%,16%
Cc1ccc(C)c2c1cc(C)c1nnc(SCC(=O)c3cccs3)n12,u,13µM*,1%,23%,5%,-4%
CCN(CC)c1ccc(NC(=O)COc2ccccc2C)cc1S(=O)(=O)Nc1ccccc1OC,u,10µM*,-7%,u,6%,20µM*
COc1ccccc1NS(=O)(=O)c1cc(NC(=O)c2ccncc2)ccc1N1CCCC1,-36%,7.9µM*,x,u,-17%,14µM*
Oc1cccc(C=NCc2ccccc2)c1O,-25%,u,u,-14%,x,u
O=C1CCN(C(=O)c2cccs2)c2ccccc21,1%,1%,4%,21%[57 µM],4%,5%
Cc1ccc(N2C(=O)c3ccccc3C2=O)c(C)c1,-4%,x,x,x,x,x
COc1cccc(C(C2C(=O)CC(C)(C)CC2=O)C2C(=O)CC(C)(C)CC2=O)c1,-6%,79µM*,-2%,61%,x,-29%
COc1ccc(-n2c(SC)nc(O)c(Cc3ccccc3)c2=O)cc1,-13%,40µM*,-9%,11%,6%,0%
C#CCOCCOCCOCCNc1nc(N2CCN(C(=O)[C@H](CO)n3cc([C@@H](N)C(C)C)nn3)CC2)nc(N2CCN(C(=O)[C@H](CCC(=O)O)n3cc([C@@H](N)CCCCN)nn3)CC2)n1,u,x,x,43%,-3%,x
CCN(CC)CCOC(=O)C(Cc1cccc2ccccc12)CC1CCCO1 (stereo unspecified),20µM*,-22%,50µM*,u,x,-24%
O=c1[nH]nc(Cc2ccc(-c3ccc(Cl)cc3)o2)c2ccccc12,-17%,u,4%,6%,u,56µM*
Cc1ccc(-n2nnnc2-c2cnn(-c3cccc(F)c3)c2C(F)(F)F)cc1,u,7%[59 µM],-3%,13%,12%,26%
COc1ccc(CNC(=O)c2cc(-c3cccs3)nc3ccccc23)c(OC)c1,-8%,-35%[59 µM],2%,29%,x,x
Nc1nc(-c2nn(Cc3ccccc3F)c3ncccc23)ncc1C1CC1,x,x,x,x,x,15%
COc1ccc(N(CC(=O)N2CCN(c3ccc(F)cc3)CC2)S(=O)(=O)c2c(C)noc2C)cc1,-24%,13%,-27%,24%,x,11%
O=C(NCCCCCCNC(=O)c1cncc(O)c1)c1cncc(O)c1,16µM*,71µM*,50µM*,16%,x,-16%
CCc1sc(C(=O)Nc2nc(-c3ccccn3)cs2)cc1C,79µM*,x,x,-7%,u,x
COc1cc(OC)c(C(=O)OC(C)C(=O)NCc2ccc3c(c2)OCO3)cc1OC (stereo unspecified),-10%,x,x,44%,6%,x
